# aSyn UTR act = Activators working through SNCA 5'UTR binding (MLPCN) | 300,000 compounds, 7.1% hits | alpha-synuclein 5'UTR reporter, activators screen | activity score, % (tested at 7.5 µM), hits read low; in the data active = activity score below about -60%
# Active calls of the source: *. Not all results are given here.
SMILES,aSyn UTR act
C#CCN1C(=O)S/C(=C/c2cc(C)n(CC)c2C)C1=O,-193*
COc1ccc(/C=C/C(=O)CCC(=O)O)cc1,-78*
O=C(NC(=S)Nc1cccc(F)c1)c1cccc([N+](=O)[O-])c1,-109*
CC(=O)c1ccc(NC(=O)C2(c3ccccc3)CCOCC2)cc1,-118*
COCCCNC(=O)CCC(=O)Nc1ccc2nc(N3CCOCC3)cc(C)c2c1,-86*
O=c1oc2cc(OCc3c(F)cccc3Cl)ccc2cc1-c1ccccn1,-107*
Cc1ccc(NC(=O)C2OCCc3ccccc32)cc1C (stereo unspecified),-62*
CCOc1ccccc1C(=O)N1CCN(c2cccc(Cl)c2)CC1,95
Cc1ccc(NC(=O)C2CC2c2ccccc2)c([N+](=O)[O-])c1 (stereo unspecified),-88*
CC(C)CC(/C(O)=C(\C#N)c1nc2ccccc2[nH]1)N1C(=O)c2ccccc2C1=O (stereo unspecified),65
Cc1nc(NC(=O)c2cccc(Cl)c2)sc1C(=O)N1CCCCC1,-138*
O=C(Nc1cccc(Br)c1)c1ccc(OC2CSC2)cc1,-198*
Cc1ccc(/C=N/NC(=O)c2cccs2)o1,-65*
O=C(N/N=C/c1ccc(Sc2nc3ccccc3s2)c([N+](=O)[O-])c1)c1ccccn1,-75*
N/C(=N\OC(=O)CCc1ccccc1)c1ccccc1Cl,-70*
CCN=C1S/C(=C\c2ccc(-c3cccc(C(=O)O)c3)o2)C(=O)N1CC,-69*
COc1ccc(Nc2ncccc2C(=O)O)cc1,-77*
COc1cccc(COc2ccc3ccc(=O)oc3c2)c1,-139*
CC(C)CCNC(=O)C(=O)NC1CCCC1,-134*
COc1ccc(N2C(=S)NC3N2C(=S)NC3(C)c2ccccc2)cc1 (stereo unspecified),-93*
COc1ccc(-n2c(C)nc3c(cnn3-c3ccc(C)c(C)c3)c2=O)cc1,-85*
COc1ccc(-c2nn(-c3ccccc3)cc2C(=O)NC(=S)NNC(=O)c2ccncc2)cc1,73
COCC(=O)Nc1ccccc1C(=O)Nc1ccc(OC)cc1,-90*
CC[C@H]1OC(=O)C[C@@H](O)[C@H](C)[C@@H](O[C@@H]2O[C@H](C)C[C@H](N(C)C)[C@H]2O)[C@@H](CC=O)C[C@@H](C)C(=O)C=C[C@]2(C)O[C@H]2[C@@H]1C,-147*
COc1cccc(-c2nc(=S)c3c(o2)CCCC3)c1,-118*
SMILES,aSyn UTR act
O=C(NNc1c(F)c(F)cc(F)c1F)c1cc2ccccc2oc1=O,-122*
CCN(CC)S(=O)(=O)c1cc(NC(=O)c2ccc(Br)s2)ccc1C,-95*
Cc1nn(-c2ccc3ccccc3c2)c(=O)c2ccccc12,-183*
O=C(Nc1ccccc1)Nc1ccc2ocnc2c1,-117*
Clc1ccc(Oc2cnc3ccccc3n2)cc1,-80*
CCCNC(=O)c1ccc2c(=O)c(O)c(-c3ccsc3)[nH]c2c1,87
Cc1ccc(C(=O)Nc2cc(Cl)ccc2OC(=O)c2ccc(C)cc2)cc1,-227*
O=C(Nc1cccc(O)c1)c1ccc(NC(=O)C2CCCO2)cc1 (stereo unspecified),-98*
CC(C)(C)C(=O)c1cnc(Nc2ccccc2Cl)s1,-146*
O=C1C(Cl)=C(N2CCOCC2)C(=O)N1CCc1ccccc1,-212*
C=CCOc1c(OC)cc(/C=N/Nc2cccc(C(=O)O)c2)c(Br)c1Br,-177*
S=C(Nc1cc(Cl)cc(Cl)c1)NC1CCN(Cc2ccccc2)CC1,72
COC(=O)/C(=C\C(=O)c1ccccc1)Nc1cccc(C(F)(F)F)c1,-185*
CCc1nnc(NC(=O)c2ccc3c(c2)C(=O)N(C(C)(C)C)C3=O)s1,-145*
c1csc(-c2nc3c4ccccc4c4ccccc4c3[nH]2)c1,-73*
c1ccc(Oc2ccc(-c3ccn[nH]3)cc2)cc1,-79*
CCCCNc1nc(N)nc(-c2cc(Cl)ccc2O)n1,-67*
c1ccc(-c2cnnc(-c3ccccn3)n2)cc1,-133*
Cc1ccc(NC(=S)NC(=O)c2ccc(F)cc2)cc1S(=O)(=O)Nc1cccc(Cl)c1,81
Cc1cccc(C=Nc2ccc3c(c2)oc2ccccc23)c1O,-166*
O=C(CC(=O)c1ccccc1)Nc1ccc2c(c1)OCCO2,-119*
CC1C2CC(C/C2=N/NC(=O)c2cccs2)C1(C)C (stereo unspecified),-74*
COc1cc2ccccc2cc1C(=O)N/N=C/c1ccc2c(c1)OCO2,-163*
CC(/C=C1\SC(=O)N(CCCC(=O)O)C1=O)=C\c1ccccc1,103
c1ccc(CNc2ncnc3c2cnn3-c2ccccc2)cc1,-256*
SMILES,aSyn UTR act
CCCc1nn(C)c(C(=O)Nc2ccc3ccccc3c2)c1Cl,-204*
CCS(=O)(=O)c1ccc(OC)c(N=Nc2ccc(O)c3ncccc23)c1,66
COc1ccccc1OCc1csc(NC(=O)c2ccco2)n1,-108*
Cc1ccnc(NC(=O)CCC2CCCCC2)c1,-193*
O=C(NCc1ccc(F)cc1)Nc1ccc(Cl)cc1,-65*
CCOc1ccccc1NC(=O)C(OC(=O)c1ccc(O)cc1)c1ccccc1 (stereo unspecified),-62*
C/C(=N\NC(=O)c1ccc(Cl)cc1)c1ccccn1,-63*
COc1ccccc1-c1nn2c(-c3ccco3)nnc2s1,-196*
COc1ccc(C(=O)/C(=C/O)N=Nc2ccc(F)cc2)cc1,-64*
COc1ccc(-c2cc(C(=O)Nc3ccc(C(N)=O)cc3)c3ccccc3n2)cc1OC,-99*
CCC(=O)NC(=S)Nc1ccc2oc(-c3ccc(OC)cc3)nc2c1,-169*
Fc1ccc(N/N=C/c2ccc(N3CCOCC3)cc2)c(F)c1,-207*
CCOc1ccc(-c2cn(-c3cccc(SC)c3)c(=O)[nH]2)cc1,-72*
Cc1ccccc1S(=O)(=O)Nc1nc2ccccc2nc1N1CCc2ccccc2C1,-108*
CCOc1ccc2nc(SCC(=O)c3cccs3)sc2c1,-122*
CCC(=O)Nc1cc(-c2cc3ccccc3oc2=O)ccc1OC,-98*
COc1cccc(CNc2nc3nc(C)c(Cl)c(C)n3n2)c1,-95*
CCCNC(=O)c1oc2ccc3c(c2c1C)C(=O)CC(C)(C)O3,-89*
CC(C)N(Cc1nccn1C)C(=O)CCc1nnc(CCCc2ccccc2)o1,-120*
Cc1ccc(C(=O)OCC(=O)c2ccccc2)cc1,-85*
CC(/C=N\NC(=O)CN1CCN(Cc2ccccc2)CC1)=C\c1ccco1,-94*
CC1CCCCN1C(=O)c1cc(-c2ccc(Cl)c(Cl)c2)on1 (stereo unspecified),-222*
COCCCNC(=O)c1ccc(N2CCCC2)c(NS(=O)(=O)c2ccc(C)cc2)c1,-73*
CN1CCN(C2Cc3cc(Cl)ccc3Sc3cc(F)ccc32)CC1 (stereo unspecified),101
O=C(NC(=S)Nc1cccc(O)c1)c1ccco1,-131*
SMILES,aSyn UTR act
Cc1cnc(NC(=O)CC2CCCC2)s1,-131*
CCc1cccc(NC(=O)c2sc3nc4n(c(=O)c3c2C)CCC4)c1,-137*
CCOc1ccc(N/C=C/C(=O)c2ccc(OC)c(OC)c2)cc1,-175*
CCOc1cccc(C(=O)NC(=S)Nc2ccc(N3CCN(CC)CC3)cc2)c1,-80*
Cc1ccc(C(=O)O/N=C(\N)c2ccccn2)c(C)c1,106
CCOC(=O)c1ccc(N=c2scc(C)n2CC)cc1,-91*
Fc1ccc(N/N=C/C=C/c2ccccc2)c(F)c1,-159*
Cc1ccnc(NC(=O)C2COc3ccccc3O2)c1 (stereo unspecified),-97*
CCCc1cc(=O)n2[nH]c(-c3ccc(Br)cc3)cc2n1,-87*
COc1ccc(O)c(/C=C(\C#N)C(=O)Nc2cccnc2)c1,-80*
COc1cccc(CNc2nc3ccccc3n2C)c1O,-94*
COc1ccc2nc(SCC(=O)Nc3ccc4c(c3)OCCO4)[nH]c2c1,-63*
